Assay results taken from PubChem BioAssay (NCATS).
Results filed as inconclusive are left out. Calls of active or inactive are those of the source. The call rests on the fitted dose curve; in most records, active means well fitted curve in the direction sought with a large enough effect; inconclusive means small, poorly fitted or top-dose-only effect, or another doubt; inactive means no such curve, though single readings can be large; an effect the other way counts as inactive or inconclusive.

Assays:
[1] = target: Cellular tumor antigen p53 (Homo sapiens) (UniProt P04637); assay: Primary qHTS for small molecule compounds that upregulate eGFP-tagged delta133p53alpha (in N-terminal) cells. (AID 2060322); conditions: NCI-H358 eGFP-delta133p53alpha fluorescence, 24 h; activation: hits give high values; further: nearly all actives have a fitted effect of over 75% in size; further: potency means the concentration at half of the fitted maximal effect;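 on activation: 0% = DMSO vehicle and 100% = reference activator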
Cellular tumor antigen p53 (Homo sapiens), sequence (P04637 whole entry, looked up): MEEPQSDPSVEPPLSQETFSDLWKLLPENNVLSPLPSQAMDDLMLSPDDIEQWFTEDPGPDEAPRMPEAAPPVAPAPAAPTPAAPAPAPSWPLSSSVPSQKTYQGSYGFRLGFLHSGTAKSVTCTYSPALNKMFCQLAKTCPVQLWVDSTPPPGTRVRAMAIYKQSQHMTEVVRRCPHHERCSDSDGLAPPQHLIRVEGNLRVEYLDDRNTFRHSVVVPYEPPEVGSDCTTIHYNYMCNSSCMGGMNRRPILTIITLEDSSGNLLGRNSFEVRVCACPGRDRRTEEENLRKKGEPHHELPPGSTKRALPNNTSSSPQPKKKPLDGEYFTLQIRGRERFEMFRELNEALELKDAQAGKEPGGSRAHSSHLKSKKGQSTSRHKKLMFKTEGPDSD
Procedure, shortened: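 NCI-H358 cells pre-induced 24 h with 10 ng/ml doxycycline to express N-terminal eGFP-delta133p53alpha, then dosed 24 h at 37C without doxycycline; fixed, Hoechst-stained, GFP intensity by laser scanning cytometry, normalized to DMSO (0%) and 57.5 uM 5-azacytidine (100%).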

[2] = target: Aldehyde dehydrogenase, mitochondrial (Homo sapiens) (UniProt P05091); assay: qHTS for Inhibitors of the Aldehyde Dehydrogenase Family (ALDH2) Primary screen (AID 2061308); conditions: ALDH2 enzyme inhibition qHTS, 1536-well; series mostly up to 56 µM;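 further: plate controls were vehicle for no effect and reference inhibitor for full effect; nearly all actives have a fitted effect of over 55% in size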
[3] = target: Retinaldehyde dehydrogenase 3 (Homo sapiens) (UniProt P47895); assay: qHTS for Inhibitors of the Aldehyde Dehydrogenase Family (ALDH1A3) Validation screen (AID 2061312); conditions: ALDH1A3 enzyme inhibition qHTS validation, fluorescence; series mostly up to 84.7 µM; further: on the % scale 0 is the no-effect control and ±100 the full control effect; nearly all actives have a fitted effect of over 45% in size
[4] = target: Retinaldehyde dehydrogenase 3 (Homo sapiens) (UniProt P47895); assay: qHTS for Inhibitors of the Aldehyde Dehydrogenase Family (ALDH1A3) Primary screen (AID 2061315); conditions: ALDH inhibition qHTS; series mostly up to 56 µM;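 further: plate controls were DMSO vehicle for no effect and reference inhibitor for full effect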

Cc1ccc2[nH]c(=O)c(C3=NN(C(=O)CCC(=O)O)C(c4ccc(Br)cc4)C3)c(-c3ccccc3)c2c1 (stereo unspecified)
inactive: activation [1] -22.4% | Potency [2] | Potency [3] | Potency [4]

COc1ccc(NC(=O)c2ccc(C(=N)N(C)C)cc2)c(C(=O)Nc2ccc(Cl)cn2)c1
inactive: activation [1] -8.59% | Potency [2] | Potency [3] | Potency [4]

COc1ccc(N2CCN(C(=O)c3cc4c(s3)-c3ccccc3S(=O)(=O)C4)CC2)cc1
inactive: activation [1] -13.8% | Potency [2] | Potency [3] | Potency [4]

Cc1c(C(=O)Nc2ccc(N3CC(C)OC(C)C3)nc2)cccc1-c1ccc(OC(F)(F)F)cc1 (stereo unspecified)
inactive: activation [1] 20% | Potency [2] | Potency [3] | Potency [4]

C=CC(=O)N1CCN(C(=O)c2cc(-c3cc(Cl)ccc3Cl)c(Cl)cc2OC)CC1
inactive: activation [1] -7.64% | Potency [2] | Potency [3] | Potency [4]

CCCCS(=O)(=O)NC(Cc1ccc(OCCCCC2CCNCC2)cc1)C(=O)O (stereo unspecified)
inactive: activation [1] 12.9% | Potency [2] | Potency [3] | Potency [4]

CCN1CCN(Cc2ccc(NC(=O)c3ccc(C)c(Oc4ncnc5[nH]c(C)cc45)c3)cc2C(F)(F)F)CC1
active: Potency [1] 23.9 µM
inactive: Potency [2] | Potency [3] | Potency [4]

O=C(NCCN1CCOCC1)c1cc2c(Oc3ccc(NC(=O)C4(C(=O)Nc5ccc(F)cc5)CC4)cc3)ccnc2[nH]1
inactive: activation [1] 10% | Potency [2] | Potency [3] | Potency [4]

COc1cc(Br)c(Nc2nc(-c3c(C)nc4ncccn34)cs2)c(Br)c1
inactive: activation [1] 14.8% | Potency [2] | Potency [3] | Potency [4]
